# Data taken from PubChem BioAssay (NCATS).
# Inconclusive results are not listed. The source made the active and inactive calls. Calls come from the whole dose curve; as a rule, active = well fitted inhibition curve with a large enough effect; inconclusive = small, poorly fitted or top-dose-only effect; inactive = flat fitted curve, though single readings scatter.
# Molecular target: Calcium and integrin-binding protein 1 (Homo sapiens) (UniProt Q99828)
# Experiment: Primary qHTS for Identification of Calcium Integrin Binding Protein 1 (CIB1) Competitor (AID 1508620);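 note: GST tagged CIB1 binding a fluorescein labelled alphaIIb integrin peptide tracer; top concentration of the series differs between compounds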
# Settings: CIB1-GST / FITC-alphaIIb peptide fluorescence polarization; series mostly up to 114 µM; activity change, negative = inhibition: at the top concentration
# In short: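 CIB1-GST (1 uM final) and compound incubated 15 min at room temperature before adding FITC-alphaIIb peptide tracer (100 nM final). Competition for binding read by fluorescence polarization (ex 480, em 540) after another 15 min at room temperature.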
# % is set by controls: 0 for no effect and ±100 for the full control effect.
# Sequence of Calcium and integrin-binding protein 1 (Homo sapiens) (Q99828 whole entry, looked up): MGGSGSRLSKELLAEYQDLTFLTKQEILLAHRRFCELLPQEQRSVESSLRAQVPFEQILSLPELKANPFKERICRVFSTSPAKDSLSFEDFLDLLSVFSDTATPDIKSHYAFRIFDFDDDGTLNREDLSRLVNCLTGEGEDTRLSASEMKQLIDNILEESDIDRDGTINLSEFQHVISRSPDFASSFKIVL
Structure (SMILES),"activity change, negative = inhibition",Potency
Oc1ccc(CNc2cccnc2)c2cccnc12,4.29% (inactive),
COCC1CCCN(C(=O)CC(c2ccc3c(c2)OCO3)c2c(O)cc(OC)cc2OC)C1 (centres undefined),-3.64% [at 228 µM] (inactive),
CC(=O)N1CCN(S(=O)(=O)c2ccc3c(c2)CC(=O)N3)CC1,-1.8% [at 228 µM] (inactive),
COc1ccc(NC(=O)c2cnn3c(C)cc(C)nc23)cc1OC,3% (inactive),
COc1ccc(-n2c(C)c(C(C)=O)c3ccccc32)cc1,,inactive
COc1cccc(CNc2ccc(S(=O)(=O)Nc3ccccn3)cc2)c1O,-3.9% (inactive),
O=[S+]([O-])(Nc1ccc(N2CCNCC2)cc1)c1ccc(NCc2ccc(Cl)cc2O)cc1,-4.33% (inactive),
Cc1cc(C)nc(NC(=S)N2CCN(c3cccc4nccn34)CC2)c1,-6.15% (inactive),
Oc1ccc(CNc2ccc3ccccc3n2)c2cccnc12,-3.86% (inactive),
O=S(=O)(Nc1cc(O)cc2cccnc12)c1ccc(Br)s1,-23% (inactive),
COC(=O)Nc1sc2c(c1C(N)=O)CCCC2,-1.29% (inactive),
NNC(=O)C(C(=O)OCc1ccccc1)c1ccccc1 (centres undefined),-5.23% (inactive),
O=C(Nc1ncc(Cc2ccc(C(F)(F)F)cc2)s1)c1cnc(-c2ccccc2)s1,7.75% (inactive),
CCOC(=O)c1ccoc1-c1ccc2ncnc(NCc3ncc[nH]3)c2c1,-1.65% (inactive),
Cc1cc2c(s1)c1cnn(Cc3ccc(Cl)c(F)c3)c(=O)c1n2C,3.28% (inactive),
O=C(OCC#CCSc1nnc(-c2cccs2)o1)c1ccc(F)cc1,2.34% (inactive),
O=C(Nc1ccccc1F)c1ccc(O)c2ncccc12,-14.6% (inactive),
CCOc1ccc(CCNC(=O)c2ccnn2Cc2cccc(C)c2)cc1OCC,-2.12% (inactive),
COc1cccc(-c2nnc3n2N=C(c2c(OC)cccc2OC)CS3)c1OC,2.96% (inactive),
